Screens deposited in PubChem by National Center for Advancing Translational Sciences (NCATS).
Mito fusion yeast: inhibitors of mitochondrial division or activators of mitochondrial fusion; 0.23% of 320,000 active; S. cerevisiae fusion-defective mutant growth rescue, CellTiterGlo 48 h; Potency, µM (highest dose often 46.1 µM), for the others: at the top dose growth rescue (activation), usual class: activators; further: potency means the concentration at half of the fitted maximal effect; % of control where 0% means no effect; nearly all actives have a fitted effect of over 45% in size
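S. cerevisiae fusion-defective temperature-sensitive mutants (e.g. fzo1-1, mgm1-5) grown 48 h at 37C in YPEG (ethanol/glycerol non-fermentable) medium with 23 nl compound per well; growth rescue read as CellTiterGlo luminescence.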
TDP43 rescue: TDP-43 toxicity inhibition in yeast; Potency, µM (top dose mostly 46.1 µM), for the others: at the highest dose growth rescue (activation), hits mostly activators; 1.8% of 410,000 active; TDP-43 expressing yeast growth rescue, BacTiter-Glo, 24 h; further: potency means the concentration at half of the fitted maximal effect; % of control where 0% means no effect; nearly all actives have a fitted effect of over 50% in size
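Cell-based yeast growth screen: TDP-43 expression induced in galactose, inoculum OD600=0.02 after raffinose pregrowth to mid-log. Read-out BacTiter-Glo luminescence at 24 hr, 30 deg C; inhibition of toxicity seen as signal increase.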
aSyn yeast inh: inhibitors of alpha-synuclein toxicity in yeast. Yeast expressing alpha-synuclein, growth rescue, BacTiter-Glo, 24 h. Potency, µM (top dose mostly 46.1 µM), inactives show top-dose growth rescue (activation), actives largely listed as activators. 0.14% of 370,000 active. AID 652106; further: potency means the concentration at half of the fitted maximal effect; % of control where 0% means no effect; nearly all actives have a fitted effect of over 65% in size
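Screening used galactose-induced yeast with toxic alpha-synuclein levels, exposed to compound for 24 hr at 30 deg C. Cell growth, read with BacTiter-Glo luminescence, gave the measured signal.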
CCT modulator: changes cytosolic chaperonin activity. AID 651819. 0.3% of 360,000 active. purified chaperonin ATPase assay, HTRF ADP detection, 30 min. activity change, % (no concentration beside the values), hits read low; in the data active means activity change below about -30%; further: on the % scale 0 is the no-effect control and ±100 the full control effect
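First, chaperonin was dispensed at 40 nM or 20 nM final depending on batch activity. Next, compounds were pinned at 76 uM and ATP added at 10 uM. After 30 min at 37 °C, ADP detection reagents ran 30 min at ambient temperature.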
Anesthetic bind: binds horse apoferritin like a general anesthetic | P02791 | apoferritin/1-aminoanthracene competitive binding, fluorescence | Potency, µM (top dose mostly 77.5 µM), for the others: top-dose activity change, negative = displacement, most hits filed as inhibitors | 0.074% of 350,000 active | AID 485281; further: potency means the concentration at half of the fitted maximal effect; on the % scale 0 is the no-effect control and ±100 the full control effect; nearly all actives have a fitted effect of over 20% in size
Target sequence (P02791 2-175 limits assumed): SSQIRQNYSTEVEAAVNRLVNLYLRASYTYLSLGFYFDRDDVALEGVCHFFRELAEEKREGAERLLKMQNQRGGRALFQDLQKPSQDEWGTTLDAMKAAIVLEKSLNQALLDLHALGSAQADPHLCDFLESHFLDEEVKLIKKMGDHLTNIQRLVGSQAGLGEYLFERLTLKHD
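Probe: 1-aminoanthracene (50% saturated, PBS). Protein: horse-spleen apoferritin, 10 uM. Incubation: 10 min, room temperature. Detection: 380 nm excitation, 535 nm emission. Analysis: normalized response, four-parameter Hill.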
pAkt inh: inhibitors of Akt phosphorylation. activity change, % for hits at 50 µM. 0.32% of 360,000 active. Neuro2A IGF-stimulated pAkt S473 HTRF, 20 min; hits give low values; in the data active means activity change below about -80%; inconclusive means mostly about -51% to -80%; further: on the % scale 0 is the no-effect control and ±100 the full control effect
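Neuro2A cells in DMEM with 0.5% FBS, overnight at 37 deg C, given compound at single 50 µM final, then IGF (6 nM final) for 20 min at 37 deg C. Lysed; phospho-Akt Ser473 by HTRF after 24 h, 665/615 ratio.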
* = called active by the depositor; i = inactive; ? = inconclusive; · = no result given; [ ] = another dose, or the depositor's remark. In the library only some 2.5% were active in any assay of this set; here they are far more common. Unless noted, the call rests on the fitted dose curve; in most records, active means well fitted curve in the direction sought with a large enough effect; inconclusive means small, poorly fitted or top-dose-only effect, or another doubt; inactive means no such curve, though single readings can be large; an effect the other way counts as inactive or inconclusive.

SMILES	Mito fusion yeast	TDP43 rescue	aSyn yeast inh	CCT modulator	Anesthetic bind	pAkt inh
N#Cc1ccc(CSc2ccccn2)c(Cl)c1	2.5%	?	1.5%	2.1	?	i
CC1CCc2c(nc3nc[nH]n3c2=O)C1 (centres undefined)	1.4%	-2.8%	-3.4%	-1.0	0.8%	-102.0%*
COc1ccc(C)cc1NC(=O)COCc1cc(-c2ccc(F)cc2)on1	·	35.5µM*	·	·	1.8%	·
COc1ccc(OCC(=O)Nc2cccc(OC)c2)cc1	-3.5%	?	-3.5%	-3.0	9.3%	i
C=C1NN(Cc2ccccc2)C(=O)N1c1ccc(OC)cc1	·	·	6.1%	·	·	·
CCN(Cc1ccccc1)c1ncnc2c1cnn2-c1ccc(F)cc1	·	25.1µM*	·	·	-5.0%	·
CCCCOc1ccc(Cn2c(=O)oc3ccc(C)cc32)cc1	·	14.2%	1.1%	·	1.1%	·
CCCOc1ccc(NC(=O)CC2C(=O)OCC3CCCCN32)cc1 (centres undefined)	-0.4%	35.5µM*	3.2%	-2.3	·	i
COc1ccc(Nc2ncnc3scc(-c4ccc(OC)cc4)c23)cc1	8.5%	22.4µM*	1.0%	-0.3	-17.7%	i
CC(=O)N1c2ccc(S(=O)(=O)NCC3CCC(C(=O)Nc4cccc(F)c4)CC3)cc2CC1C (centres undefined)	·	-7.8%	·	·	-6.6%	·
Cc1nn(C)c(C)c1/C=C/C(=O)O	-0.1%	16.8%	7.7%	0.8	-3.6%	i
CCOc1cc(-c2ccc3c(c2)OCO3)cc(=[O+]CC)c2c(C)oc(C)c12	·	·	4.3%	·	·	·
COc1ccc(CNc2cccc(F)c2)cc1Br	5.2%	12.6µM*	-8.7%	-1.4	?	i
O=C1CCC[C@H]2OC12[C@@H](O)CCc1ccccc1 (some centres undefined)	·	·	·	·	0.5%[15.3 µM]	·
Clc1ccc(-c2cc3ccccc3nc2N2CCOCC2)cc1	5.9%	17.8µM*	9.8%	0.0	170.0%	i
O=C(N/N=C/c1ccc(N2CCOCC2)cc1)c1ccncc1	2.1%	-20.0%	1.7%	-0.9	·	i
CC1(C)OC(=O)C2(Cc3ccccc3N3CCCC32)C(=O)O1 (centres undefined)	·	·	12.0%	·	·	·
COc1ccccc1NS(=O)(=O)c1ccc2ccccc2c1	-21.7%	20µM*	26.0%	-1.8	-8.0%	i
COc1cc(OC)c(NC(=O)CCc2nc(-c3cccs3)no2)cc1Cl	3.4%	20µM*	7.6%	1.8	-11.8%	i
O=C1NC(c2cccc3ccccc23)Nc2ccc(Cl)cc21 (centres undefined)	·	11.2µM*	1.2%	0.5	·	i
Cc1cc(-n2c(C)cc(C(=O)CCl)c2C)no1	10.1%	3.55µM*	-7.4%	1.1	-4.5%	i
COc1ccc(Nc2nnc(SCC3CCCO3)s2)cc1 (centres undefined)	1.2%	28.2µM*	-9.6%	-4.5	?	i
CSc1c(-c2ccccn2)c(N)nn1C(=O)C1CCC1	-5.6%	11.2µM*	-12.5%	-2.6	-5.6%	i
COc1ccccc1/C=C/c1nc2ccccc2s1	·	·	-8.0%	·	·	·
CSCC(=O)N1CCC(CCC(=O)NC2CC2)CC1	-4.2%	-11.2%	-17.8%	-53.0*	-4.0%	·
Cc1cccc(Cn2cc(/C=C/[N+](=O)[O-])c3ccccc32)c1	-11.6%	14.1µM*	-16.0%	1.8	?	i
COC(=O)c1c(C)oc2ccc(N(C(=O)c3ccncc3)S(=O)(=O)c3ccc(OC)cc3)cc12	·	?	·	·	-9.4%	·
O=C(N/N=C/c1cn(-c2cccs2)nc1-c1ccccc1)c1ccc(O)cc1	3.7%	-9.5%	-2.1%	-1.1	-5.7%	i
Cc1ccc(CNC(=O)CSCc2nc(-c3cccc(C)c3)oc2C)cc1	·	23.3%	·	·	-3.9%	·
O=C(Nc1cccc(Br)c1)c1ccccc1-c1ccccc1	15.8µM*	15.8µM*	0.1%	-4.7	-5.2%	i
